# Results from the supplement of paper PMC7801607.
# What was measured:
# [1] = system: CHO; assay: % viability of CHO cells (MTT); higher = less toxic; conditions: 48 h
# Procedure, shortened: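 After overnight attachment of CHO cells seeded at 10^6 cells/well in 200 µL, the medium was exchanged for fresh medium holding compound at 2 or 20 µM. Exposure lasted 48 h. Survival was read with the colorimetric tetrazolium (MTT) assay and expressed as percent of untreated cells.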
# [2] = system: HepG2-A16-CD81; assay: % inhibition of HepG2 viability (CellTiter-Glo); higher = more toxic; conditions: 5 µM;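 note: HepG2-A16-CD81 hepatoma cells plated as in the liver-stage assay but without sporozoites, with DMSO wells as negative and 25 µM puromycin as positive control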
# [3] = system: Plasmodium falciparum NF54 stage IV/V gametocytes; assay: % inhibition of gametocyte viability (PrestoBlue); higher = more inhibition; conditions: 48 h
# Procedure, shortened: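 Compound at 1 or 5 µM was incubated with Stage IV/V NF54 gametocytes (2% gametocytaemia, 5% haematocrit) for 48 h at 37 °C, stationary and hypoxic. A 2 h PrestoBlue step followed, with fluorescence read at 612 nm on transferred supernatant. Inhibition of gametocyte viability, in percent, was normalised to vehicle and kill controls from a single run.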
# [4] = system: Plasmodium falciparum NF54 asexual blood stage; assay: % inhibition of asexual blood stage proliferation (pLDH); higher = more inhibition; conditions: 72 h
# Procedure, shortened: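 Compound was tested at 2 or 20 µM against Plasmodium falciparum NF54 ring stages (1% haematocrit, 2% parasitaemia) for 72 h at 37 °C in 4% CO2, 3% O2 and 93% N2. Survival was read at 620 nm with the parasite lactate dehydrogenase assay, and inhibition of asexual proliferation was given as a percentage of controls.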
# [5] = system: Plasmodium falciparum NF54 stage IV/V gametocytes; assay: % inhibition of gametocyte viability (ATP bioluminescence); higher = more inhibition; conditions: 24 h
# Procedure, shortened: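 Compound at 1 or 5 µM was tested on stage IV/V NF54 gametocytes, enriched on density gradients and plated at 30,000 per well in 96-well plates. After 24 h at 37 °C, ATP was quantified by Promega BacTiter Glo bioluminescence. Values are percent inhibition of gametocyte viability from one run, normalised to controls.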
# [6] = system: Plasmodium falciparum NF54 stage IV/V gametocytes; assay: % inhibition of gametocyte viability (luciferase reporter); higher = more inhibition; conditions: 48 h
# Procedure, shortened: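 Percent inhibition was normalised to controls from a single run. Stage IV/V gametocytes of the NF54-Pfs16-GFP-Luc line, at 2% gametocytaemia and 2% haematocrit, were exposed to compound at 1 or 5 µM for 48 h at 37 °C under stationary, hypoxic conditions. Luminescence was then read from 30 µL lysate mixed with 30 µL Promega luciferin substrate on a GloMax-Multi+ reader with 10 s integration.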
Compound,% viability of CHO cells ([1]; 2 µM) [%],% viability of CHO cells ([1]; 20 µM) [%],% inhibition of HepG2 viability [2] [%],% inhibition of gametocyte viability ([3]; 1 µM) [%],% inhibition of gametocyte viability ([3]; 5 µM) [%],% inhibition of asexual blood stage proliferation ([4]; 2 µM) [%],% inhibition of asexual blood stage proliferation ([4]; 20 µM) [%],% inhibition of gametocyte viability ([5]; 1 µM) [%],% inhibition of gametocyte viability ([5]; 5 µM) [%],% inhibition of gametocyte viability ([6]; 1 µM) [%],% inhibition of gametocyte viability ([6]; 5 µM) [%]
C[C@H](NC(CC(=O)c1ccccc1C(F)(F)F)C(=O)O)c1ccccc1 (stereo not given in full),119,58.9,0.323,20.3,77.3,34.4,108,11.3,35.8,< 0,56.4
c1ccc(Cn2c(-c3ccccn3)nc3ccccc32)cc1,75.8,117,1.97,-0.335,3.56,5.52,19.5,< 0,< 0,< 0,11.3
N#Cc1cc([N+](=O)[O-])ccc1Oc1ccccc1Cl,104,84.9,-4.08,55,53.9,-2.85,84.9,< 0,< 0,< 0,< 0
Cc1oncc1C(=O)Nc1ccc(C(F)(F)F)cc1,113,96.1,-5.44,< 0,< 0,50.7,38,12,< 0,23.8,45.6
C[C@@H](NC(=O)c1ccccc1-c1ccccc1)B(O)O,84,94,7.46,10.1,30.5,-8.74,-3.48,3.08,< 0,< 0,< 0
O=c1cc(Nc2ccc3ccccc3c2)[nH]c(=O)[nH]1,85.2,85.2,4.08,< 0,4.14,1.56,3.03,< 0,< 0,< 0,1.22
COc1ccc(CNC(=O)C2CCN([C@H](C)c3cccc4ccccc34)CC2)cc1,128,70.1,0.399,< 0,11,79.1,64.2,8.45,8.31,12.8,< 0
CC(C)(C)NC(=O)[C@@H]1CN(Cc2cnc3occc3c2)CCN1C[C@@H](O)C[C@@H](Cc1ccccc1)C(=O)N[C@H]1c2ccccc2C[C@H]1O,99.9,78.9,4.33,30.9,51.4,55.2,55.9,1.91,< 0,2.7,15.5
CCc1nc2ccc(Cl)cn2c1C(=O)NCc1ccc(N2CCC(c3ccc(OC(F)(F)F)cc3)CC2)cc1,91.1,113,7.13,22,< 0,31.7,102,< 0,< 0,4.46,< 0
CC1(C)[C@H](C(=O)O)N2C(=O)C[C@H]2S1(=O)=O,,,,< 0,< 0,11.2,34.3,< 0,< 0,< 0,< 0
O=C(/C=C/n1cnc(-c2cc(C(F)(F)F)cc(C(F)(F)F)c2)n1)NNc1cnccn1,102,103,-11.2,11.2,-0.3,-23.5,56.5,0.272,< 0,0.0379,< 0
CCOc1noc2cc(OCCC3CCN(c4ccc(C)nn4)CC3)ccc12,66.5,58,1.58,16.1,23.3,84.1,70.5,6.06,0.657,6.47,5.12
CN(C(=O)C1(c2ccc(Cl)cc2)CCC1)c1ccccc1,105,102,-4.47,17.1,17.3,10.7,59,< 0,< 0,< 0,1.35
CCc1cc(O)c(Oc2cccnc2N)cc1F,64.8,62.9,-0.638,< 0,< 0,8.28,20.8,< 0,< 0,< 0,< 0
CCCCC(CC)CNC(=N)NC(=N)NCCCCCCNC(=N)NC(=N)NCC(CC)CCCC (stereo not given),101,124,57.5,44.5,79.2,92.1,87.5,66.4,93.8,98.7,100
C[C@@H](c1nc(-c2ccc(C#N)cc2)cs1)[C@](O)(Cn1cncn1)c1ccc(F)cc1F,92.5,99.8,3.07,12.4,15,-2.05,34.3,2.16,< 0,< 0,< 0
CC(C)c1cc2c(cc1S(=O)(=O)O)[C@@]1(C)CCC[C@@](C)(C(=O)O)[C@@H]1CC2,93.3,109,3.51,43.4,12.4,26,89,< 0,< 0,< 0,< 0
Nc1cccc(-c2nc(N)nc(NC3Cc4ccccc4C3)n2)c1,96.5,75.1,12.8,< 0,< 0,-7.13,22.3,< 0,< 0,< 0,< 0
O=c1ccc2ncc(=O)n3c2n1CC3CN1CCC(NCc2cc3c(cn2)OCCC3)CC1 (stereo not given),124,97.3,6.64,< 0,28.4,12.5,40.4,0.762,< 0,< 0,< 0
CC(Oc1ccc(Cl)cc1Cl)C(=O)NCc1ccc2c(c1)OCO2 (stereo not given),,,,< 0,35.3,-4.14,-3.59,< 0,< 0,< 0,< 0
O=C1c2cccc3cccc(c23)C(=O)N1CC1CO1 (stereo not given),107,108,-6.3,7.65,8.86,22,66.9,< 0,< 0,< 0,3.81
